Experiment [1] concerns Zika virus NS2B-NS3 protease (linked construct). The experiment in a line: Primary screen NINDS Rhodamine qHTS for Zika virus inhibitors (AID 1347160). Further: nearly all actives have a fitted effect of over 55% in size. Further: potency means the concentration at half of the fitted maximal effect. The gist of the method:
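Each compound, titrated, sat 15 min with 25 nM linked protease before 1.5 microM Rhodamine110 substrate went in. Fluorescence gain over the next 15 min, in pH 8.0 Tris with Tween 20, gave Hill-fitted curves.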
In general terms: Quantitative high-throughput screening tests each substance at several concentrations.

The nature of experiment [2]: UWB1.289 Cancer Cell Toxicity qHTS against the NCATS CANVASS Library (AID 1347347). Further: nearly all actives have a fitted effect of over 60% in size. Further: potency means the concentration at half of the fitted maximal effect. The gist of the method:
(§1)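 ATP content after 72 h treatment, detected by CellTiter-Glo luminescence (15min room-temperature development), reflects cell viability. Wells contained 1000 cells and received compounds at 11 concentrations.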

Experiment [3] can be described thus: OV-SAHO Cancer Cell Toxicity qHTS against the NCATS CANVASS Library (AID 1347348). Further: nearly all actives have a fitted effect of over 55% in size. Further: potency means the concentration at half of the fitted maximal effect. In short, it runs like this: as §1
Experiment [4] in a line: Panc-1005 Cancer Cell Toxicity qHTS against the NCATS CANVASS Library (AID 1347349). Further: nearly all actives have a fitted effect of over 60% in size. Further: potency means the concentration at half of the fitted maximal effect. The gist of the method:
as §1

Experiment [5] in a line: A2780 Cisplatin Sensitive Ovarian Cancer Cell Toxicity qHTS against the NCATS CANVASS Library (AID 1347353). Further: nearly all actives have a fitted effect of over 60% in size. Further: potency means the concentration at half of the fitted maximal effect. In short, it runs like this:
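Quantitative HTS format: eleven compound concentrations applied to pre-seeded cells, 72 h incubation at 37 °C, then ATP detection by luminescence.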

Experiment [6] in a line: UWB1.289-WTBRCA1 Cancer Cell Toxicity qHTS against the NCATS CANVASS Library (AID 1347354). Further: potency means the concentration at half of the fitted maximal effect. In short, it runs like this:
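Using an ATP-based luminescent reagent after three days of treatment, toxicity is scored across an eleven-concentration range in wells holding 1000 cells each.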

A short description of experiment [7]: HEK293 18hr Apoptosis Induction qHTS against the NCATS CANVASS Library (AID 1347357). In short, it runs like this:
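HEK293 cells (500/well, DMEM + 10% FBS) treated with an 11-point series for 18 h at 37 degrees C. Caspase-3/7 activity read by Caspase-Glo luminescence after 15 min at room temperature.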

In experiment [8] the test system is NAD(P)H diaphorase (Clostridium kluyveri). As to the kind of experiment: Diaphorse counterscreen qHTS: Assay Interference Panel against the NCATS CANVASS Library (AID 1347362). Further: potency means the concentration at half of the fitted maximal effect. In short, it runs like this:
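Clostridium kluyveri diaphorase in PBS + 0.01% Tween-20 preincubated 15 min with compounds. Resazurin and NADH then added for 5 min at room temperature in the dark; resorufin fluorescence read (ex 525, em 598).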

Experiment [9] can be described thus: KB-8-5-11 Cancer Cell Toxicity qHTS against the NCATS CANVASS Library (AID 1347364). Further: nearly all actives have a fitted effect of over 75% in size. Further: potency means the concentration at half of the fitted maximal effect. The gist of the method:
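Luminescent ATP signal (CellTiter-Glo, 10 min at room temperature) measured cell survival of KB-8-5-11 after 72 hr compound treatment. For confirmation, the cells were also grown with 1uM tariquidar.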

A short description of experiment [10]: SDT Cancer Cell Toxicity qHTS against the NCATS CANVASS Library (AID 1347365). Further: nearly all actives have a fitted effect of over 60% in size. Further: potency means the concentration at half of the fitted maximal effect. The gist of the method: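 Canine SDT glioma cell toxicity was scored by ATP-dependent luminescence after a 72 hr incubation with an 11-point compound series.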
A short description of experiment [11]: G06 Cancer Cell Toxicity qHTS against the NCATS CANVASS Library (AID 1347368). Further: nearly all actives have a fitted effect of over 60% in size. Further: potency means the concentration at half of the fitted maximal effect. In short, it runs like this:
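Quantitative HTS in G06 cells (dog glioma): 72 hr treatment, 11 concentrations, then ATP-based luminescent viability readout; bortezomib 0.1 nM–4.6 uM final as reference.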

Experiment [12] in a line: qHTS for ATAD5 Antagonist screened against the NCATS CANVASS Library (AID 1347370). Further: nearly all actives have a fitted effect of over 65% in size. Further: potency means the concentration at half of the fitted maximal effect. In short, it runs like this:
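HEK293T-ATAD5 luc reporter, 2000 cells/well; 5hr attach; cpd + 10 uM 5-FUrd; 16hr 37C, 5% CO2. Readouts: CellTiter-Fluor fluorescence (1hr), then Amplite luciferase luminescence (30min RT).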

A short description of experiment [13]: qHTS for Hypoxia signaling pathway (HIF-1) agonists against the NCATS CANVASS Library (AID 1347375). Further: potency means the concentration at half of the fitted maximal effect. The gist of the method: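 An HRE-beta-lactamase ME-180 line is exposed for 17 h to an 11-point compound series, then read by CCF4-AM FRET. Cytotoxicity is measured in parallel in the same wells with CellTiter-Glo, and autofluorescence is checked separately.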

The nature of experiment [14]: qHTS for activators of Nrf2/ARE signaling pathway screened against the NCATS CANVASS Library (AID 1347391). Further: nearly all actives have a fitted effect of over 60% in size. Further: potency means the concentration at half of the fitted maximal effect. The gist of the method: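 Activation of Nrf2/ARE was scored in ARE-bla HepG2 cells after 16 h compound exposure using CCF4 beta-lactamase fluorescence ratio readings.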
Experiment [15] is described as follows: Vero-766 cells viability qHTS against the NCATS CANVASS Library: Counterscreen for Zika virus inhibition assay (AID 1347394). Further: nearly all actives have a fitted effect of over 60% in size. Further: potency means the concentration at half of the fitted maximal effect. In short, it runs like this:
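Vero 766 cells (1000/well), without Zika virus, were exposed to compounds for 72 h at 37C. Viability was measured by CellTiter Glo luminescence. Media-only wells served as 100% inhibition.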

The nature of experiment [16]: Redox Reaction Profiling qHTS: Assay Interference Panel against the NCATS CANVASS Library (AID 1347401). The gist of the method: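 Fluorescence read-out (525 nm excitation, 598 nm emission) at time zero and after 15 min in the dark tracked resorufin formation. Mix: 5 uM resazurin, 200 uM DTT, HEPES pH 7.3 buffer with NaCl.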
Experiment [17] in a line: qHTS for Hypoxia signaling pathway (HIF-1) antagonists against the NCATS CANVASS Library (AID 1347374). Further: nearly all actives have a fitted effect of over 60% in size. Further: potency means the concentration at half of the fitted maximal effect. In short, it runs like this: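 Beta-lactamase reporter under HRE control in ME-180 cells; CoCl2 stimulus (60 uM solution as added), compounds 11-pt qHTS, 17 h 37C. CCF4 dye 2 h RT, 460/530 nm emission. CellTiter-Glo viability in same wells.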
The nature of experiment [18]: Cytotoxicity qHTS for assessment of Hepg2 cells membrane integrity screened against the NCATS CANVASS Library (AID 1347387). The gist of the method: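 Membrane damage in HepG2 monolayers was estimated from released LDH, measured with CytoTox-ONE (ex 560/em 590 nm), after 5 hr treatment across 0.59 nM - 46 uM final.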
Experiment [19] is described as follows: qHTS for inhibitors of Wild type Zika virus screened against the NCATS CANVASS Library (AID 1347396).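 Further: ATP luminescence of surviving cells so rescue from viral cell killing; series mostly up to about 46 µM.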 In short, it runs like this:
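Vero 766 (African green monkey) cells, 1000 per well, attached overnight, then compounds were added in an 11-point series before wild-type Zika virus infection. After 72 h at 37C, cell viability was read as CellTiter Glo luminescence.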

Experiment [20] can be described thus: qHTS for activators of dead-cell proteases activity screened against the NCATS CANVASS Library (AID 1347392).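 Further: luminescence from protease leaking out of membrane-damaged cells cleaving impermeant substrate; rising signal means more cytotoxicity.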 The gist of the method:
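HepG2, 2000 cells/well, 18 h attach; cpd 11-pt, 5 h 37C 5% CO2; CytoTox-Glo (AAF-aminoluciferin) 15 min RT; luminescence read.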

Results filed as inconclusive are left out. Unmarked numbers belong to inactive results. Calls of active or inactive are those of the source. The call rests on the fitted dose curve; in most records, active means well fitted curve in the direction sought with a large enough effect; inconclusive means small, poorly fitted or top-dose-only effect, or another doubt; inactive means no such curve, though single readings can be large; an effect the other way counts as inactive or inconclusive.

For `CN1CC[C@]2(c3cccc4c3N[C@@H]3N(C)CC[C@]43[C@@]34CCN(C)[C@@H]3Nc3c([C@]56CCN(C)[C@H]5Nc5ccccc56)cccc34)c3ccccc3N[C@H]12`, the Potency entry in experiment [1], in experiment [7], in experiment [8], in [14] and in [16] was “inactive” in each case. The Potency in experiment [2] was 4.72 µM (active); in experiment [3], 3.75 µM (active); in experiment [4] it was 6.68 µM (active); in [5], 9.35 µM (active); in [6], 10.6 µM (active); in [9] it was 9.35 µM (active). Moreover, the Potency was 1.32 µM (active) in experiment [10]; 2.64 µM (active) in [11]; 9.33 µM (active) in experiment [12]; 9.41 µM (active) in experiment [13]; 20.9 µM (active) in experiment [15].

`CC1=CC[C@@]2(C[C@@H]1O)[C@@H](C(=O)O)CC[C@H]2C(C)C`: the Potency entry in experiment [2], in [4], in experiment [5], in experiment [6], in [8] and in experiment [9] was “inactive” each time. Also, the Potency entry in [10], in experiment [11], in [12], in [17], in experiment [13] and in experiment [14] was “inactive” each time. Besides, the Potency result in experiment [19] and in [16] was “inactive” throughout. In addition, the result in [18] was inactive.

`C/C=C/C(=O)[C@@H](C)C1=CC(=O)C2=C(O[C@@]34CC[C@H](O)C(C)(C)[C@@H]3CC[C@H](C)[C@@]4(C)C2)C1=O`: the Potency was 49.3 µM (active) in experiment [1]; 21.1 µM (active) in [2]; 6.66 µM (active) in [3]; 4.21 µM (active) in [4]; 1.66 µM (active) in experiment [5]; 8.61 µM (active) in experiment [8]. Further, the Potency is 14.8 µM (active) in experiment [9]; 2.96 µM (active) in experiment [10]; 3.32 µM (active) in [11]; 7.41 µM (active) in experiment [12]; 2.11 µM (active) in experiment [17]; 1.86 µM (active) in experiment [14]. Moreover, the Potency in experiment [15] is 18.6 µM (active). Moreover, in experiment [18], the outcome was inactive. In addition, the Potency entry in [16] was “inactive”.

As for `COc1cc(/C=C/C(=O)O)ccc1O`, the Potency result in [1], in [2], in experiment [4], in experiment [5], in experiment [6] and in experiment [7] was “inactive” in each case. Moreover, the Potency result in [8], in [9], in experiment [10], in experiment [11], in experiment [12] and in experiment [17] was “inactive” throughout. For the same compound, the Potency result in experiment [13], in experiment [14], in [20], in experiment [15], in experiment [19] and in experiment [16] was “inactive” in each case. For the same compound, the compound was classed as inactive in experiment [18].

Take `C[C@@H]1O[C@@H](Oc2c(-c3ccc(O)cc3)oc3cc(O)cc(O)c3c2=O)[C@H](O)[C@H](O)[C@H]1O`: the Potency in [1] was 44 µM (active). Besides, the Potency entry in experiment [2], in experiment [3], in [4], in [5], in [6] and in experiment [7] was “inactive” in each case. The Potency result in [9], in experiment [10], in experiment [11], in [12], in experiment [14] and in experiment [19] was “inactive” in each case. Further, in experiment [16], the Potency entry was “inactive”. Besides, the outcome in experiment [18] was inactive.

With `C/C(=C\[C@H](C)C(=O)CCCC1CC(=O)NC(=O)C1)C(O)[C@@H](C)[C@H](O)C/C=C/CC/C=C/C(=O)O` (some centres not stated), in experiment [1], the Potency was 55.3 µM (active). The Potency result in [2], in [3], in experiment [4], in [5], in experiment [6] and in [8] was “inactive” throughout. The Potency result in experiment [9], in [10], in experiment [12], in experiment [17], in experiment [13] and in experiment [14] was “inactive” in each case. For the same compound, the Potency result in experiment [20], in experiment [15] and in experiment [19] was “inactive” each time. Further, in experiment [18], the compound was classed as inactive.

These data come from PubChem BioAssay (NCATS).
